The results in this text go back to PubChem BioAssay (NCATS).

Inconclusive results are not listed. Values without a mark were called inactive. Calls of active or inactive are those of the source. Calls follow the shape of the dose curve; as a rule, active = well fitted inhibition curve with a large enough effect; inconclusive = small, poorly fitted or top-dose-only effect; inactive = no such curve, though single readings can be large or run the other way.

The test in a line: NS1 protein of Zika virus - qHTS assay to identify small molecule inhibitors in human HEK 293 cells (AID 1347053).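 Also: plate controls were infected untreated cells for no effect and uninfected cells for full effect; nearly all actives have a fitted effect of over 55% in size.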 The settings on record: HEK293 ZIKV MR766 infection, NS1 TR-FRET, 24 h; series mostly up to 46.1 µM; activity change, negative = inhibition: at the top concentration. The text has this:
National Center for Advancing Translational Sciences [NCATS]
Johns Hopkins University School of Medicine
The non-structural 1 (NS1) protein of zika virus is known to associate with the viral replication complex. This cell-based TR-FRET ZIKV NS-1 assay measures the increased NS-1 protein in human HEK 293 cells after a 24-hour Zika virus infection by a TR-FRET assay readout. A decrease in the Time-resolved fluorescence energy transfer (TR-FRET) signal in this assay by small molecule treatment indicates an inhibitory effect of the small molecule on the expression of Zika virus NS1 correlating with Zika virus replication.
HEK 293 cells were cultured in EMEM (ATCC, Cat. # 30-2003) medium with 10% fetal bovine serum (GE healthcare Life Sciences, Cat. # SH30071.03), and 1% Pen/Strep (Gibco, Cat. # 15140-122). Cells were seeded in the assay plate and incubated at 37 C with 5% CO2 for 20 hours. Compounds were added to cells and incubated for one hour before addition of ZIKV MR766 strain solution to cells (MOI = 0.5). After an incubation at 37 C for 24 hours, the reagent mixture of TR-FRET ZIKV NS1 assay using two anti-ZIKV NS1 antibodies was added to assay plates. The TR-FRET signals in assay plates were measured using an Envision plate reader (PerkinElmer). Data were normalized by using the cell-containing wells without ZIKV as a negative control (0% NS-1) and wells containing ZIKV infected cells as a positive control (100% NS-1 level).
`CSc1ccc(C(=O)c2[nH]c(=O)[nH]c2C)cc1`: the result was inactive.

Regarding `Cc1nc2c([nH]1)c(=O)n(C)c(=O)n2Cc1ccco1`, the result was inactive.

As to `C[N+](C)(C)CCCCCCCCCC[N+](C)(C)C`, the compound was called inactive.

On to `CCCCCN(CCCCC)C(=O)C(CCC(=O)O)NC(=O)c1ccc(Cl)c(Cl)c1` (stereo not given), for which the call was inactive.

For `CC(=O)[C@]1(O)Cc2c(O)c3c(c(O)c2[C@@H](O[C@H]2C[C@H](N)[C@H](O)[C@H](C)O2)C1)C(=O)c1ccccc1C3=O`, the “activity change, negative = inhibition” value was -69.3%.

Consider `C(=C\c1ccccc1)/CN1CCN(C(c2ccccc2)c2ccccc2)CC1`, for which the result was inactive.

As to `CN(C)CC/C=C1\c2ccccc2COc2ccccc21`, the call was inactive.

`O=C(O)CCCCCCCC(=O)O`: the compound was classed as inactive.

In the case of `CCCC(C(=O)OCCN(CC)CC)(c1ccccc1)c1ccccc1`, the outcome was inactive.

Regarding `CCCNC(C)C(=O)Nc1ccccc1C` (stereo not given), the compound was classed as inactive.

Regarding `CN(C)CCCN1c2ccccc2Sc2ccccc21`, the result was inactive.

Turning to `C[C@]12C=CC(=O)C=C1CC[C@H]1[C@@H]3C[C@@H](O)[C@](O)(C(=O)CO)[C@@]3(C)C[C@H](O)[C@@]12F`, the compound was classed as inactive.

For the compound `C[C@@H](O)[C@H]1C(=O)N2C(C(=O)O)=C(SCCN=CN)C[C@H]12`, the result was inactive.

On to `CCN(CC)CCNC(=O)c1ccc(NC(C)=O)cc1`, for which the compound was classed as inactive.

On to `CNCCC(Oc1ccccc1OC)c1ccccc1` (stereo not given), for which the result was inactive.

Regarding `CC(=O)Nc1nnc(S(N)(=O)=O)s1`, the outcome was inactive.

Turning to `COC(=O)[C@H]1[C@H]2C[C@@H]3c4[nH]c5cc(OC)ccc5c4CCN3C[C@H]2C[C@@H](OC(=O)c2cc(OC)c(OC)c(OC)c2)[C@@H]1OC`, the compound was called inactive.

As for `CN/C(=C\[N+](=O)[O-])NCCSCc1ccc(CN(C)C)o1`, the result was inactive.

For the compound `CCCCCCCC/C=C\CCCCCCCC(=O)NCc1ccc(O)c(OC)c1`, the call was inactive.

Take `CC(C)[N+](C)(CCOC(=O)C1c2ccccc2Oc2ccccc21)C(C)C`: the compound was classed as inactive.

In the case of `C[C@H](CS)C(=O)N1CCC[C@H]1C(=O)O`, the compound was classed as inactive.

Consider `CCN1CCC[C@H]1CNC(=O)c1c(O)c(Cl)cc(Cl)c1OC`, for which the outcome was inactive.

For the compound `CN(C)C(=O)Oc1cccc([N+](C)(C)C)c1`, the call was inactive.

Take `COc1cc(C(=O)OCCCN2CCCN(CCCOC(=O)c3cc(OC)c(OC)c(OC)c3)CC2)cc(OC)c1OC`: the compound was called inactive.

For `NC(=O)c1cn(Cc2c(F)cccc2F)nn1`, the result was inactive.

`CCCN(CCC)CCc1cccc2c1CC(=O)N2`: the result was inactive.

With `CC(C)NCC(O)c1cc(O)cc(O)c1` (stereo not given), the compound was classed as inactive.

On to `Brc1c(NC2=NCCN2)ccc2nccnc12`, for which the outcome was inactive.

On to `NCCCNCCSP(=O)(O)O`, for which the result was inactive.

As for `c1cc(CN2CCCCC2)cc(OCCCNc2nc3ccccc3s2)c1`, the call was inactive.

Consider `CCCN(CCC)C(=O)C(CCC(=O)O)NC(=O)c1ccccc1` (stereo not given), for which the compound was called inactive.

`CN=C(NC#N)NCCSCc1nc[nH]c1C`: the call was inactive.

As for `CCN(CC)CCOCCOC(=O)C1(c2ccccc2)CCCC1`, the result was inactive.

With `CCn1ccnc1CC1COc2ccccc2O1` (stereo not given), the call was inactive.

For the compound `CNC1(C)C2CCC(C2)C1(C)C` (stereo not given), the compound was classed as inactive.

Turning to `NC(N)=N/N=C/c1c(Cl)cccc1Cl`, the call was inactive.

On to `CN1C(=O)CC[C@H]1c1cccnc1`, for which the call was inactive.

Regarding `CC(=O)OCC1=C(C(=O)O)N2C(=O)[C@@H](NC(=O)Cc3cccs3)[C@H]2SC1`, the call was inactive.

As for `COc1cc(Cc2cnc(N)nc2N)cc(OC)c1OC`, the compound was called inactive.

In the case of `CN1CCN(CC(=O)N2c3ccccc3C(=O)Nc3cccnc32)CC1`, the compound was classed as inactive.
